Counter-ions that a name gives are not always drawn. ± gives the standard deviation of the averaged measurements.
Tested on: E. coli TESEC Mtb DapB
Experiment: growth (OD600 after 10 h); higher = more growth (less inhibition)
Conditions: arabinose induction (level): High; compound 0.1 mM; raw OD600 reference: median of DMSO wells […], cell-free background 0.041
Experimental: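 TESEC E. coli strains in which the native enzyme is deleted and replaced by arabinose-inducible Mtb Asd, DapB, CysH or TrpD, each grown in its selective medium. Strains were screened against the Prestwick library at 0.1 mM and 1% DMSO in 384-well format at low and high arabinose induction. Growth is read as OD600 after 10 h in triplicate.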

Row | SMILES | growth
1 | CCOC(=O)C1=C[C@]2(CC)CCCN3CCc4c(n1c1ccccc41)[C@@H]32 [Vinpocetine] | 0.164 ± 0.0032
2 | COc1ccccc1O [Guaiacol] | 0.19 ± 0.008
3 | CC(=O)Oc1ccccc1C(=O)O [Acetylsalicylic acid] | 0.198 ± 0.016
4 | C[C@]12CC[C@@H]3c4ccc(O)cc4C[C@@H](CCCCCCCCC[S+]([O-])CCCC(F)(F)C(F)(F)F)[C@H]3[C@@H]1CC[C@@H]2O (stereo not given in full) [Fulvestrant] | 0.212 ± 0.0092
5 | CC(=O)O[C@H]1C[C@@H]2CC[C@@H]3[C@H](CC[C@@]4(C)[C@H]3C[C@H]([N+]3(C)CCCCC3)[C@@H]4OC(C)=O)[C@@]2(C)C[C@@H]1N1CCCCC1 [Vecuronium bromide] | 0.172 ± 0.019
6 | NS(=O)(=O)c1cc(C2(O)NC(=O)c3ccccc32)ccc1Cl (stereo not given) [Chlorthalidone] | 0.205 ± 0.016
7 | CC[C@H]1OC(=O)[C@H](C)[C@@H](O[C@H]2C[C@@](C)(OC)[C@@H](O)[C@H](C)O2)[C@H](C)[C@@H](O[C@@H]2O[C@H](C)C[C@H](N(C)C)[C@H]2O)[C@](C)(O)C[C@@H](C)CN(C)[C@H](C)[C@@H](O)[C@]1(C)O [Azithromycin] | 0.1 ± 0.088
8 | CC(=O)N(CC(O)CN(C(C)=O)c1c(I)c(C(=O)NCC(O)CO)c(I)c(C(=O)NCC(O)CO)c1I)c1c(I)c(C(=O)NCC(O)CO)c(I)c(C(=O)NCC(O)CO)c1I (stereo not given) [Iodixanol] | 0.206 ± 0.0036
9 | CN1CCN2c3ccccc3Cc3ccccc3C2C1 (stereo not given) [Mianserine hydrochloride] | 0.189 ± 0.0025
10 | Clc1ccc2nsnc2c1NC1=NCCN1 [Tizanidine HCl] | 0.216 ± 0.032
11 | CC(=O)[C@H]1CC[C@H]2[C@@H]3CCC4=CC(=O)CC[C@]4(C)[C@H]3CC[C@]12C [Progesterone] | 0.178 ± 0.015
12 | C#Cc1cccc(Nc2ncnc3cc(OCCOC)c(OCCOC)cc23)c1 [Erlotinib] | 0.161 ± 0.0058
13 | Nc1cc(-c2ccncc2)c[nH]c1=O [Amrinone] | 0.206 ± 0.0051
14 | COc1cc2nc(N3CCN(C(=O)C4COc5ccccc5O4)CC3)nc(N)c2cc1OC (stereo not given) [Doxazosin mesylate] | 0.194 ± 0.015
15 | CN1CCN(CCCN2c3ccccc3Sc3ccc(S(=O)(=O)N(C)C)cc32)CC1 [Thioproperazine dimesylate] | 0.2 ± 0.024
16 | O=c1[nH]c(=O)n([C@H]2C[C@H](O)[C@@H](CO)O2)cc1C(F)(F)F [Trifluridine] | 0.164 ± 0.006
17 | COc1ccc2cc(CCC(C)=O)ccc2c1 [Nabumetone] | 0.175 ± 0.0022
18 | CCN(CC)CCNC(=O)c1cc(Br)c(N)cc1OC [Bromopride] | 0.196 ± 0.014
19 | O=C1C(O)=C(O)C(=O)C(O)=C1O [Tetrahydroxy-1,4-quinone hydrate] | 0.206 ± 0.021
20 | CC(=O)N(O)CCCCCNC(=O)CCC(=O)N(O)CCCCCNC(=O)CCC(=O)N(O)CCCCCN [Deferoxamine mesylate] | 0.137 ± 0.021
21 | O=c1cc(-c2ccc(O)c(O)c2)oc2cc(O)cc(O)c12 [Luteolin] | 0.0614 ± 0.0012
22 | Nc1nc(=O)c2nc(CNc3ccc(C(=O)N[C@@H](CCC(=O)O)C(=O)O)cc3)cnc2[nH]1 [Folic acid] | 0.211 ± 0.019
23 | O=C(O)CNC(=O)C(CS)Cc1ccccc1 (stereo not given) [Thiorphan] | 0.202 ± 0.019
24 | CC1(C)S[C@@H]2[C@H](NC(=O)[C@H](NC(=O)N3CCNC3=O)c3ccccc3)C(=O)N2[C@H]1C(=O)O [Azlocillin sodium salt] | 0.177 ± 0.015
25 | Clc1cnccn1 [2-Chloropyrazine] | 0.231 ± 0.013
26 | O=C(C1CCCCC1)N1CC(=O)N2CCc3ccccc3C2C1 (stereo not given) [Praziquantel] | 0.174 ± 0.0068
27 | C#C[C@]1(O)CC[C@H]2[C@@H]3CCC4=CC(=O)CC[C@@H]4[C@H]3CC[C@@]21CC [Norgestrel-(-)-D] | 0.191 ± 0.0085
28 | CCCCOc1ccc(C(=O)CCN2CCCCC2)cc1 [Dyclonine hydrochloride] | 0.149 ± 0.0069
29 | CC1CCc2c(N3CCC(O)CC3)c(F)cc3c(=O)c(C(=O)O)cn1c23 (stereo not given) [Nadifloxacin] | 0.0495 ± 0.00066
30 | OC(c1cc(C(F)(F)F)nc2c(C(F)(F)F)cccc12)C1CCCCN1 (stereo not given) [Mefloquine hydrochloride] | 0.0464 ± 0.00035
